Records with an inconclusive call do not appear. A call without a number means that no potency is given here. Activity calls are given as the source filed them. Calls come from the whole dose curve; as a rule, active = well fitted curve in the direction sought with a large enough effect in the repeat runs; inconclusive = weak or mixed curves; inactive = no such curve, though single readings can be large; an effect the other way counts as inactive or inconclusive.
Key:
[1] = molecular target: Cytochrome P450 2D6 (Homo sapiens) (UniProt P10635); assay: Cytochrome P450 Family 2 Subfamily D Member 6 (CYP2D6) small molecule antagonists: luciferase reporter qHTS assay (AID 1671196); note: nearly all actives have a fitted effect of over 50% in size; note: potency is the fitted concentration of half-maximal effect
Outline: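 Enzyme and proluciferin substrate were first combined with test chemical for 10 min at room temperature. Adding NADPH regeneration solution started a 1 h reaction, stopped with luciferin detection reagent and read by luminescence 20 min later.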

[2] = molecular target: Cytochrome P450 1A2 (Homo sapiens) (UniProt P05177); assay: Cytochrome P450 Family 1 Subfamily A Member 2 (CYP1A2) small molecule antagonists: luciferase reporter qHTS assay (AID 1671199); note: nearly all actives have a fitted effect of over 50% in size; note: potency is the fitted concentration of half-maximal effect
Outline: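 Compounds were incubated with CYP1A2 and a luminogenic proluciferin substrate for 10 min at room temperature before the reaction was started with NADPH regeneration solution. After 1 h, detection reagent was added and light output, proportional to CYP activity, was recorded.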

[3] = molecular target: Voltage-gated inwardly rectifying potassium channel KCNH2 (Homo sapiens) (UniProt Q12809); assay: Human Ether-a-go-go-Related Gene (hERG) channel small molecule antagonists: fluorescence cell-based qHTS assay (AID 1671200); note: nearly all actives have a fitted effect of over 50% in size; note: potency is the fitted concentration of half-maximal effect
Outline: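 In this thallium-flux screen, overnight-cultured U2OS cells bearing the channel are dye-loaded in darkness for an hour, rested 10 min at room temperature, and then monitored kinetically at 480/540 nm for two minutes post-stimulus.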

[4] = molecular target: Cytochrome P450 2C9 (Homo sapiens) (UniProt P11712); assay: Cytochrome P450 Family 2 Subfamily C Member 9 (CYP2C9) small molecule antagonists: luciferase reporter qHTS assay (AID 1671198); note: nearly all actives have a fitted effect of over 50% in size; note: potency is the fitted concentration of half-maximal effect
Outline: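 P450-Glo proluciferin substrate with CYP2C9 enzyme; 10 min RT preincubation, then NADPH regeneration 1 h at 37C; luciferin detection reagent 20 min RT, luminescence in relative luminescence units.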

[5] = molecular target: Cytochrome P450 3A4 (Homo sapiens) (UniProt P08684); assay: Cytochrome P450 Family 3 Subfamily A Member 4 (CYP3A4) small molecule antagonists: luciferase reporter qHTS assay (AID 1671201)
Outline: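 CYP3A4 activity was followed with a P450-Glo proluciferin substrate. Test compounds in DMSO were preincubated 10 min; NADPH regeneration then ran 1 h, and light output was read 20 min after detection reagent.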

[6] = molecular target: Cytochrome P450 2C19 (Homo sapiens) (UniProt P33261); assay: Cytochrome P450 Family 2 Subfamily C Member 19 (CYP2C19) small molecule antagonists: luciferase reporter qHTS assay (AID 1671197); note: nearly all actives have a fitted effect of over 65% in size; note: potency is the fitted concentration of half-maximal effect
Outline: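 Luminescent readout of CYP2C19 activity: luciferin product detected 20 min after adding detection reagent. Before that, compound and enzyme-substrate mix preincubated 10 min at room temperature; NADPH-regenerating system started a 1 h, 37C reaction. Ketoconazole as positive control.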

Cytochrome P450 2C19 (Homo sapiens), sequence (P33261 whole entry, looked up): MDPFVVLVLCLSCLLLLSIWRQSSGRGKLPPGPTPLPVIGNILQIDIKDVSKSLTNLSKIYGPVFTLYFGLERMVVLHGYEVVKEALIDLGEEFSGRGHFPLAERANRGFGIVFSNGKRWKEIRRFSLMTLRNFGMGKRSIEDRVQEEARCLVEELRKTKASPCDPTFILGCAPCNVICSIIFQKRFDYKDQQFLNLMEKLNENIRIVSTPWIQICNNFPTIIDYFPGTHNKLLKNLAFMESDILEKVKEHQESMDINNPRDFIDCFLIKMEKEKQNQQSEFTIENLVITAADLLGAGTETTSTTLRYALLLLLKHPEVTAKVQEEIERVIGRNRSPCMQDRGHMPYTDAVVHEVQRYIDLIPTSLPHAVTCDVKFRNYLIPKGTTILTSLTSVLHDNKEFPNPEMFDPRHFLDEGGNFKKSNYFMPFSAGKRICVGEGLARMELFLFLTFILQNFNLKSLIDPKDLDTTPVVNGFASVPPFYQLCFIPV
Voltage-gated inwardly rectifying potassium channel KCNH2 (Homo sapiens), sequence (Q12809 whole entry, looked up): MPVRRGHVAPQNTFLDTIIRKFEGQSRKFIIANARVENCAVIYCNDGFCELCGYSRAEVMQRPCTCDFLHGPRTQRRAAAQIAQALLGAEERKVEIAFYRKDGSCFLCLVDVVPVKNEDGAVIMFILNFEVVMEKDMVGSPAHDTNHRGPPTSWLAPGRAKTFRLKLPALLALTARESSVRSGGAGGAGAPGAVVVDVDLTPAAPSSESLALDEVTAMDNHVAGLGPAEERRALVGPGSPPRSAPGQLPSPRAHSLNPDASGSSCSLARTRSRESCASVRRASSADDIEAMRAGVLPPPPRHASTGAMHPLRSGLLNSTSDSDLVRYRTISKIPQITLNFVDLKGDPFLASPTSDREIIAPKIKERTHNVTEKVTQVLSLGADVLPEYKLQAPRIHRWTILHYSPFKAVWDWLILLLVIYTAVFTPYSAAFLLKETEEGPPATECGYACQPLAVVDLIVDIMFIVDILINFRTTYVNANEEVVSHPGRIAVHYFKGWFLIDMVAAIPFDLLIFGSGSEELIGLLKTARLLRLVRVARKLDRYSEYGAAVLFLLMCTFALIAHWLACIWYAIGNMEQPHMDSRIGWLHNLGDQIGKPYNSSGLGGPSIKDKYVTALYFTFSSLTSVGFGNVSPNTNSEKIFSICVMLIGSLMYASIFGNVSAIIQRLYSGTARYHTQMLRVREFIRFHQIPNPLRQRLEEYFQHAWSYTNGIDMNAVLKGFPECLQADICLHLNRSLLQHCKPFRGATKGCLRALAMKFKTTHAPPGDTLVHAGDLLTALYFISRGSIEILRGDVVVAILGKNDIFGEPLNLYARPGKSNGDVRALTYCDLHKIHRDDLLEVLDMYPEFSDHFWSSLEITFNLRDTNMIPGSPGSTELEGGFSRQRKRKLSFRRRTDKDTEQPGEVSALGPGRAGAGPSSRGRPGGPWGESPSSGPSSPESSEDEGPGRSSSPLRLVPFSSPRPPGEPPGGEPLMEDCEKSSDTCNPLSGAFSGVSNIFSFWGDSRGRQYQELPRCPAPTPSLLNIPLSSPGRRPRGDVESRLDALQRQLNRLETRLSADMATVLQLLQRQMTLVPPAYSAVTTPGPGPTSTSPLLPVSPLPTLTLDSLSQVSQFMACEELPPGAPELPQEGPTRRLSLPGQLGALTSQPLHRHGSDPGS
Cytochrome P450 1A2 (Homo sapiens), sequence (P05177 whole entry, looked up): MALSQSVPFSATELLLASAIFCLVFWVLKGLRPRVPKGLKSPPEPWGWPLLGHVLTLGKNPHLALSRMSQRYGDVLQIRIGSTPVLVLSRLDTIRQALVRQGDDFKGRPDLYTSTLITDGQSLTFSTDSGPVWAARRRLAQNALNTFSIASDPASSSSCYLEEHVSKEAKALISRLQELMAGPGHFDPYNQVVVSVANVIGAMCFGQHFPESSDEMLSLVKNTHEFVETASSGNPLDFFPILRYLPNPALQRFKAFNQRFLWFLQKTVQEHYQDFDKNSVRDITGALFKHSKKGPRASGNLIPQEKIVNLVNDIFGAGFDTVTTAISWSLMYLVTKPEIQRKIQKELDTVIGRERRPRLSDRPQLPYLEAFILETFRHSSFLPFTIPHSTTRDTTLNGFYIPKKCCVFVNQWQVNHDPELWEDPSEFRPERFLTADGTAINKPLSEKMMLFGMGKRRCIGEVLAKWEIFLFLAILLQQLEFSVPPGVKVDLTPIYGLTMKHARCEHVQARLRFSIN
Cytochrome P450 2C9 (Homo sapiens), sequence (P11712 whole entry, looked up): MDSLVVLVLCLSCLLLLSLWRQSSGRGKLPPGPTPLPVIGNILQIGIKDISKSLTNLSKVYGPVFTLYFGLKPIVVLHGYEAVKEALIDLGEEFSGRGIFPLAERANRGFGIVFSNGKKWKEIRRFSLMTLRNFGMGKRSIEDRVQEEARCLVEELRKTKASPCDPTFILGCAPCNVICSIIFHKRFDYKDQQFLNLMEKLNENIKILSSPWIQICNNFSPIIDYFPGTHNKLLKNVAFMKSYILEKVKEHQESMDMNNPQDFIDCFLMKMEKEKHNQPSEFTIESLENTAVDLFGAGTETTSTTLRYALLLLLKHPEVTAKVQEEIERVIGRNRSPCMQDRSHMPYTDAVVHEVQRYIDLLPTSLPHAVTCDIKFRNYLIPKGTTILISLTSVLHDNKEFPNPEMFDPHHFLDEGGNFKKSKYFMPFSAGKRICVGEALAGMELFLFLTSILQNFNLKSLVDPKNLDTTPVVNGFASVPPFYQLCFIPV
Cytochrome P450 2D6 (Homo sapiens), sequence (P10635 whole entry, looked up): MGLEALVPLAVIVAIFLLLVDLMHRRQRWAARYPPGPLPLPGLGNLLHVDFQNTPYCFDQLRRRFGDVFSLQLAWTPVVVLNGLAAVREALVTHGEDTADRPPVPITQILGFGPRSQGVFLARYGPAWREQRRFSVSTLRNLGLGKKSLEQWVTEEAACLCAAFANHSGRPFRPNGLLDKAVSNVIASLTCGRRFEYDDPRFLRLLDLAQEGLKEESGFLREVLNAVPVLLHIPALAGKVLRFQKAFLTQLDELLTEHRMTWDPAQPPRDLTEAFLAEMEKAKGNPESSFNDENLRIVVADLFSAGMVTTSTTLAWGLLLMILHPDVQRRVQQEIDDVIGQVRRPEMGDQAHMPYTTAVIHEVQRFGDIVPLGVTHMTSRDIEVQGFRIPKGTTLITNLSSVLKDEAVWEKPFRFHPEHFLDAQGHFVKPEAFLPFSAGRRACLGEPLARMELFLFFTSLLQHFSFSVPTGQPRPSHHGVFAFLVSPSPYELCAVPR
Cytochrome P450 3A4 (Homo sapiens), sequence (P08684 whole entry, looked up): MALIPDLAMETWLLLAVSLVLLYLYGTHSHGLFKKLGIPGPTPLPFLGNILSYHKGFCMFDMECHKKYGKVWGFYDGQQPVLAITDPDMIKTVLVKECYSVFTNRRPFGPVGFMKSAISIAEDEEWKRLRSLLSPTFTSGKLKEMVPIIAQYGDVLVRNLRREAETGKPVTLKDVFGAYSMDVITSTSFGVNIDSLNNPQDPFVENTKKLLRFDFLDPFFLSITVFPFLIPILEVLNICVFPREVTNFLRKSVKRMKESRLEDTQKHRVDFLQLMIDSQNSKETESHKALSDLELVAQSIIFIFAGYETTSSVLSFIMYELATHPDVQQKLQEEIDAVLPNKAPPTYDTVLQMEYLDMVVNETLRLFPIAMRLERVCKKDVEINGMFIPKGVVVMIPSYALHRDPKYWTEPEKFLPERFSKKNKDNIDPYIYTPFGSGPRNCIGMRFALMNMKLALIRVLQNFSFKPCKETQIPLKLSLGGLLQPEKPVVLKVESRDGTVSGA

Row | Structure (SMILES) | Potency [1] | Potency [2] | Potency [3] | Potency [4] | Potency [5] | Potency [6]
1 | NNC(=O)CP(=O)(c1ccccc1)c1ccccc1 | inactive | inactive | inactive |  |  | 
2 | CCCCCCCCC(CCCCCC)C(=O)O (centres undefined) | inactive |  | inactive | 25.2 µM (active) | inactive | 
3 | COC(=O)CS | inactive |  | inactive | inactive | inactive | 
4 | CCCCCCCCCCC(=O)O | inactive | inactive | inactive |  | inactive | 
5 | CO/N=C(/C(=O)N[C@@H]1C(=O)N2C(C(=O)O)=C(COC(N)=O)CS[C@H]12)c1ccco1 | inactive | inactive | inactive |  |  | 
6 | CO[C@]1(NC(=O)CSC(F)F)C(=O)N2C(C(=O)O)=C(CSc3nnnn3CCO)CO[C@H]21 |  | inactive | inactive | inactive | inactive | inactive
7 | Nc1ncnc2c1ncn2[C@H]1CC[C@@H](CO)O1 | inactive |  | inactive | inactive | inactive | 
8 | CCCC(=O)C(=O)O | 35.6 µM (active) |  | inactive | inactive | inactive | 
9 | CC(=O)Oc1ccc([N+](=O)[O-])cc1CCl | inactive | inactive | inactive |  | inactive | 
10 | C[C@H]1c2cccc(O)c2C(O)=C2C(=O)[C@]3(O)C(O)=C(C(N)=O)C(=O)[C@@H](N(C)C)[C@@H]3[C@@H](O)[C@@H]21 | inactive | inactive | inactive |  | inactive | 
11 | Cc1c(C)c2c(c(C)c1OC(=O)CCC(=O)OCCO)CC[C@@](C)(CCC[C@H](C)CCC[C@H](C)CCCC(C)C)O2 | inactive | 27.5 µM (active) | inactive |  |  | 
12 | CC(=O)c1ccc([N+](=O)[O-])cc1 |  | 40 µM (active) | inactive | inactive | inactive | 63.4 µM (active)
13 | COc1cc(N)c(Cl)cc1C(=O)NC1CCN(CCCOc2ccc(F)cc2)CC1OC (centres undefined) |  | inactive |  | inactive |  | 15.5 µM (active)
14 | CC(C)(c1ccccc1)c1ccccc1 | 58.8 µM (active) |  |  | inactive | inactive | 
15 | C[C@@H](CN(C)C)CN1c2ccccc2Sc2ccccc21 |  |  | 9.52 µM (active) |  |  | 

Source: PubChem BioAssay (Tox21)
